Test results taken from PubChem BioAssay (Tox21).
Results filed as inconclusive are left out. Calls of active or inactive are those of the source. Unless noted, the call rests on the fitted dose curve; in most records, active means well fitted curve in the direction sought with a large enough effect in the repeat runs; inconclusive means weak or mixed curves; inactive means no such curve, though single readings can be large; an effect the other way counts as inactive or inconclusive.

Legend:
[1] = qHTS assay to identify small molecule agonists of H2AX - cell viability counter screen (AID 1224847; calls by dose curve; further: nearly all actives have a fitted effect of over 30% in size; further: potency means the concentration at half of the fitted maximal effect)
How it was run: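 We seed wild-type CHO-K1 cells overnight, treat them for 3 hr at 37C with compounds in 15-concentration series, and quantify remaining viability by CellTiter-Glo luminescence.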

[2] = qHTS assay to identify small molecule antagonists of the estrogen related receptor (ERR) signaling pathway from Tox21 library (AID 1224848); further: nearly all actives have a fitted effect of over 50% in size; further: potency means the concentration at half of the fitted maximal effect
How it was run: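 Luciferase luminescence (ONE-Glo, 30 min room temperature) was the read-out. Cells of the NTP-supplied ERR line, 2,000 per well, were given 6 h at 37 C before compound addition in DMSO and 18 h exposure at 37 C.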

[3] = qHTS assay to identify small molecule agonists of the estrogen related receptor (ERR) signaling pathway from Tox21 library (AID 1224849; calls by dose curve; further: nearly all actives have a fitted effect of over 15% in size); conditions: ERR reporter cell line, ONE-Glo luciferase, 18 h; at 92.4 µM (top of the series) unless noted
How it was run: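 Reporter cells (ERR, NTP source) treated with Tox21 10K compounds 18 h, 37 C. Readout: ONE-Glo luminescence, 30 min RT.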

[4] = qHTS RealTime-Glo MT Cell Viability Assay in HepG2 cells - 24 hour (AID 1224867); further: nearly all actives have a fitted effect of over 50% in size; further: potency means the concentration at half of the fitted maximal effect
How it was run: (§1)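 HepG2 suspension premixed with RealTime-Glo reagents is plated at 600 cells per well and left 5 h at 37 C/5% CO2. Compounds in DMSO then go in, and bioluminescence reflecting viable cell number is recorded over 40 h.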

[5] = qHTS RealTime-Glo MT Cell Viability Assay in HEK293 cells - 32 hour (AID 1224868); further: nearly all actives have a fitted effect of over 50% in size; further: potency means the concentration at half of the fitted maximal effect
How it was run: (§2)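 Reads taken at 0, 8, 16, 24, 32 and 40 h from the same wells. HEK293 cells (600/well) carried RealTime-Glo reagents from seeding, with compound added after a 5 h settle at 37 C.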

[6] = A CellTox Green Cytotoxicity Assay to monitor cytotoxicity in HEK293 cells - 0 hour (AID 1224869); further: nearly all actives have a fitted effect of over 50% in size
How it was run: (§3)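 Homogeneous no-lysis format: HEK293 cell suspension mixed with CellTox Green reagent, seeded, incubated 5 h at 37 C/5% CO2, then dosed by pintool with compound in DMSO.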

[7] = qHTS RealTime-Glo MT Cell Viability Assay in HepG2 cells - 40 hour (AID 1224870); further: nearly all actives have a fitted effect of over 50% in size; further: potency means the concentration at half of the fitted maximal effect
How it was run: (§4)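 Real-time viability: cells seeded at 600 per well together with NanoLuc and cell-permeant prosubstrate, compounds added after 5 h incubation. Luminescence tracked at 0, 8, 16, 24, 32 and 40 h of exposure.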

[8] = A CellTox Green Cytotoxicity Assay to monitor cytotoxicity in HEK293 cells - 40 hour (AID 1224871); further: nearly all actives have a fitted effect of over 45% in size; further: potency means the concentration at half of the fitted maximal effect
How it was run: as §3

[9] = qHTS RealTime-Glo MT Cell Viability Assay in HEK293 cells - 16 hour (AID 1224872); further: nearly all actives have a fitted effect of over 50% in size; further: potency means the concentration at half of the fitted maximal effect
How it was run: as §2

[10] = qHTS RealTime-Glo MT Cell Viability Assay in HepG2 cells - 8 hour (AID 1224873); further: nearly all actives have a fitted effect of over 55% in size; further: potency means the concentration at half of the fitted maximal effect
How it was run: as §4

[11] = qHTS RealTime-Glo MT Cell Viability Assay in HEK293 cells - 40 hour (AID 1224874); conditions: RealTime-Glo luminescence; max response: active compounds read low; further: nearly all actives have a fitted effect of over 50% in size; further: potency means the concentration at half of the fitted maximal effect
How it was run: (§5)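 Measured as luminescence from the same continuously cultured HEK293 wells at successive time points (0, 8, 16, 24, 32, 40 h) after compound addition. Reagent present from seeding; dosing at 5 h; incubation 37 C.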

[12] = A CellTox Green Cytotoxicity Assay to monitor cytotoxicity in HEK293 cells - 24 hour (AID 1224875); further: nearly all actives have a fitted effect of over 45% in size; further: potency means the concentration at half of the fitted maximal effect
How it was run: as §3

[13] = A CellTox Green Cytotoxicity Assay to monitor cytotoxicity in HepG2 cells - 16 hour (AID 1224876); further: nearly all actives have a fitted effect of over 45% in size; further: potency means the concentration at half of the fitted maximal effect
How it was run: (§6)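 Fluorescent DNA-binding dye, 600 HepG2 cells/well, 5 h preincubation then compound in DMSO; same plates read at 0–40 h, 37 C.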

[14] = qHTS RealTime-Glo MT Cell Viability Assay in HepG2 cells - 32 hour (AID 1224877); further: nearly all actives have a fitted effect of over 55% in size; further: potency means the concentration at half of the fitted maximal effect
How it was run: as §1

[15] = qHTS RealTime-Glo MT Cell Viability Assay in HEK293 cells - 0 hour (AID 1224880); further: top concentration of the series differs between compounds; nearly all actives have a fitted effect of over 45% in size
How it was run: as §5

[16] = A CellTox Green Cytotoxicity Assay to monitor cytotoxicity in HEK293 cells - 32 hour (AID 1224881); further: nearly all actives have a fitted effect of over 40% in size; further: potency means the concentration at half of the fitted maximal effect
How it was run: as §3

[17] = A CellTox Green Cytotoxicity Assay to monitor cytotoxicity in HepG2 cells - 0 hour (AID 1224882); further: nearly all actives have a fitted effect of over 35% in size
How it was run: as §6

[18] = A CellTox Green Cytotoxicity Assay to monitor cytotoxicity in HepG2 cells - 24 hour (AID 1224878); further: nearly all actives have a fitted effect of over 45% in size; further: potency means the concentration at half of the fitted maximal effect
How it was run: as §6

[19] = A CellTox Green Cytotoxicity Assay to monitor cytotoxicity in HepG2 cells - 40 hour (AID 1224879); further: nearly all actives have a fitted effect of over 40% in size; further: potency means the concentration at half of the fitted maximal effect
How it was run: as §6

[20] = A CellTox Green Cytotoxicity Assay to monitor cytotoxicity in HepG2 cells - 32 hour (AID 1224883); further: nearly all actives have a fitted effect of over 50% in size; further: potency means the concentration at half of the fitted maximal effect
How it was run: as §6
On the % scale 0 is the no-effect control and ±100 the full control effect.

O=C1CCCCCCCCCCCCCC1
inactive: Potency [1] | Potency [2] | activity change, positive = activation [3] 1.09% | Potency [4] | Potency [5] | Potency [6] | Potency [7] | Potency [9] | Potency [10] | max response [11] -11.7% | Potency [13] | Potency [14] | Potency [15] | Potency [17]
active: Potency [8] 43.6 µM | Potency [12] 43.6 µM | Potency [16] 43.6 µM

CN[C@H]1CC[C@@H](c2ccc(Cl)c(Cl)c2)c2ccc(S(N)(=O)=O)cc21
inactive: activity change, positive = activation [3] -79% | Potency [6] | Potency [17]
active: Potency [1] 113 µM | Potency [2] 61.1 µM | Potency [4] 24.5 µM | Potency [5] 19.5 µM | Potency [7] 21.9 µM | Potency [8] 27.5 µM | Potency [9] 24.5 µM | Potency [10] 49 µM | Potency [11] 19.5 µM | Potency [12] 21.9 µM | Potency [13] 43.6 µM | Potency [14] 19.5 µM | Potency [18] 13.8 µM | Potency [19] 13.8 µM | Potency [20] 13.8 µM

Clc1cccc(Cl)n1
inactive: Potency [1] | Potency [2] | activity change, positive = activation [3] 0.024% | Potency [4] | Potency [5] | Potency [6] | Potency [7] | Potency [9] | Potency [10] | max response [11] 3.2% | Potency [12] | Potency [13] | Potency [14] | Potency [18] | Potency [19] | Potency [15] | Potency [17] | Potency [20]

CCc1c(C)cc(N)c(CC)c1N
inactive: Potency [1] | Potency [2] | activity change, positive = activation [3] -1.89% | Potency [4] | Potency [5] | Potency [6] | Potency [7] | Potency [9] | Potency [10] | max response [11] 1.8% | Potency [12] | Potency [13] | Potency [14] | Potency [18] | Potency [19] | Potency [15] | Potency [17] | Potency [20]

CC/C(=C(/c1ccc(O)cc1)c1ccc(OCCN(C)C)cc1)c1ccccc1
active: Potency [1] 41.9 µM | Potency [2] 18 µM | Potency [4] 18.2 µM | Potency [5] 9.11 µM | Potency [7] 12.9 µM | Potency [8] 20.4 µM | Potency [10] 28.8 µM | Potency [11] 8.12 µM | Potency [12] 25.7 µM | Potency [13] 25.7 µM | Potency [19] 12.9 µM | Potency [16] 22.9 µM | Potency [20] 14.4 µM
inactive: activity change, positive = activation [3] -77.3% [at 42.5 µM] | Potency [6] | Potency [15] | Potency [17]

C[C@H]1O[C@@H](O[C@H]2CC[C@@]3(C)[C@H](CC[C@@H]4[C@@H]3C[C@@H](O)[C@]3(C)[C@@H](C5=CC(=O)OC5)CC[C@]43O)C2)C[C@H](O)[C@@H]1O[C@H]1C[C@H](O)[C@H](O[C@H]2C[C@H](O)[C@H](O[C@@H]3O[C@H](CO)[C@@H](O)[C@H](O)[C@H]3O)[C@@H](C)O2)[C@@H](C)O1
inactive: Potency [1] | activity change, positive = activation [3] -54.9% [at 42.5 µM] | Potency [4] | Potency [6] | Potency [7] | Potency [10] | Potency [12] | Potency [13] | Potency [14] | Potency [18] | Potency [19] | Potency [15] | Potency [16] | Potency [17] | Potency [20]
active: Potency [2] 0.376 µM | Potency [5] 0.239 µM | Potency [11] 0.239 µM

Cc1cc(C)c(O)c(C(C)(C)C)c1
inactive: Potency [2] | activity change, positive = activation [3] 1.52% | Potency [4] | Potency [6] | Potency [7] | Potency [9] | Potency [10] | max response [11] -8.82% | Potency [13] | Potency [14] | Potency [19] | Potency [15] | Potency [20]
active: Potency [1] 113 µM | Potency [8] 34.7 µM | Potency [12] 24.5 µM | Potency [16] 27.5 µM

Clc1ccc2c(Cl)ccnc2c1
inactive: Potency [1] | Potency [2] | activity change, positive = activation [3] 1.29% | Potency [4] | Potency [5] | Potency [6] | Potency [7] | Potency [9] | Potency [10] | max response [11] -6.98% | Potency [12] | Potency [13] | Potency [14] | Potency [18] | Potency [19] | Potency [15] | Potency [16] | Potency [20]

Oc1ccc(Cl)cc1C1CCCC1
active: Potency [1] 56.6 µM | Potency [8] 49 µM | Potency [9] 24.5 µM | Potency [12] 54.9 µM | Potency [13] 54.9 µM | Potency [18] 54.9 µM | Potency [19] 54.9 µM | Potency [16] 49 µM | Potency [20] 54.9 µM
inactive: Potency [2] | activity change, positive = activation [3] 6.21% | Potency [4] | Potency [6] | Potency [7] | Potency [10] | max response [11] -29.3% | Potency [15] | Potency [17]

SC1CCCCC1
inactive: Potency [1] | Potency [2] | activity change, positive = activation [3] 7.84% | Potency [4] | Potency [5] | Potency [6] | Potency [7] | Potency [8] | Potency [9] | Potency [10] | max response [11] 6.15% | Potency [12] | Potency [13] | Potency [18] | Potency [19] | Potency [15] | Potency [20]

C/C=C/C(=O)C1=C(C)C=CCC1(C)C
inactive: Potency [1] | Potency [2] | activity change, positive = activation [3] -1.28% | Potency [4] | Potency [6] | Potency [7] | Potency [8] | Potency [9] | Potency [10] | max response [11] 1.31% | Potency [12] | Potency [13] | Potency [14] | Potency [18] | Potency [19] | Potency [15] | Potency [16] | Potency [17] | Potency [20]

C=Cc1ccncc1
inactive: Potency [1] | Potency [2] | activity change, positive = activation [3] 4.99% | Potency [4] | Potency [6] | Potency [7] | Potency [8] | Potency [9] | Potency [10] | max response [11] -1.15% | Potency [12] | Potency [13] | Potency [14] | Potency [19] | Potency [15] | Potency [16] | Potency [17] | Potency [20]

N#CCCOCCC#N
inactive: Potency [1] | Potency [2] | activity change, positive = activation [3] 1.08% | Potency [4] | Potency [5] | Potency [6] | Potency [8] | Potency [9] | Potency [10] | max response [11] 2.28% | Potency [12] | Potency [13] | Potency [14] | Potency [19] | Potency [15] | Potency [16] | Potency [17] | Potency [20]
